Only a selection was taken, and hits are over-represented in it overall.
ALOX12 inh – Primary qHTS assay for inhibitors of human arachidonate 12S-lipoxygenase (ALOX12): Round 2 | Polyunsaturated fatty acid lipoxygenase ALOX12 (Homo sapiens), P18054 | purified 12hLO, xylenol orange hydroperoxide absorbance | Potency, µM (titrated, usually from 108 µM), for the others: top-dose activity change, negative = inhibition, actives largely listed as inhibitors | 580,000 compounds, 1.1% hits; note: potency is the fitted concentration of half-maximal effect
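Purified human 12hLO (150 nM final) in 25 mM Hepes, 0.01% Triton X-100, pH 7.0 was preincubated 15 min at room temperature with compound. Then 40 uM arachidonic acid was added, 30 min. Hydroperoxide was read by Fe-XO absorbance ratio 573/405 nm.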
HT1080 IDH1KD tx – qHTS for induction of synthetic lethality in tumor cells producing 2HG: qHTS for the HT-1080-IDH1KD cell line; HT-1080 IDH1 knockdown viability, ATP luminescence, 48 h; Potency, µM (series often up to 46.1 µM), without a hit: at the highest dose activity, negative = toxicity, actives largely listed as cytotoxic; 360,000 compounds, 2% hits;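 note: potency is the fitted concentration of half-maximal effect; 0% = DMSO wells and -100% = cell-free medium wells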
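Viability of IDH1-knockdown HT-1080 fibrosarcoma cells was assessed by CellTiter-Glo after 48 h at 37 °C with titrated compound; concentration-effect curves were classified by fit quality and response size.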
HT1080NT lethal – qHTS for induction of synthetic lethality in tumor cells producing 2HG: qHTS for the HT-1080-NT fibrosarcoma cell line. HT-1080-NT fibrosarcoma viability, CellTiter-Glo ATP luminescence, 48 h. Potency, µM (series often up to 46.1 µM), for the others: top-dose activity, negative = less viability, hits mostly cytotoxic. 360,000 compounds, 1.6% hits;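 note: NT is the 2HG producing partner of a matched IDH1 knockdown line; potency is the fitted concentration of half-maximal effect; 0% = DMSO-treated cells and -100% = media-only wells without cells; nearly all actives have a fitted effect of over 55% in size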
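Toxicity toward the 2HG-producing NT line was scored as %Activity, normalised to DMSO and no-cell wells, from CellTiter-Glo luminescence after 48 hours' treatment.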
DT40 TDP1 no CPT – qHTS for Inhibitors of human tyrosyl-DNA phosphodiesterase 1 (TDP1): qHTS in cells in absence of CPT | DT40 Tdp1-/- hTDP1 cells, no CPT, ATP luminescence, 48 h | Potency, µM (titrated, usually from 46.2 µM), for inactives: at the highest dose activity change, negative = growth inhibition, most hits filed as inhibitors | 420,000 compounds, 15% hits; note: potency is the fitted concentration of half-maximal effect; nearly all actives have a fitted effect of over 55% in size
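Chicken DT40 Tdp1-/- cells complemented with human TDP1, screened without camptothecin (DMSO vehicle only), 400 cells/well. Compounds pin-transferred, cells incubated at 37 °C for at least 48 hr. Growth read as ATP-dependent luminescence (CellTiter-Glo, 30 min at RT).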
IL1B secr inh – qHTS for Inhibitors of Inflammasome Signaling: IL-1-beta AlphaLISA Primary Screen; THP-1 LPS/ATP IL-1B secretion, AlphaLISA, 16 h; stronger effect = lower value; activity change, % at 57.5 µM; 360,000 compounds, 4.7% hits; in the data active = activity change below about -50%; inconclusive = mostly about -30% to -49%
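THP-1 cells pretreated 1 hr with compounds (up to 57.5 uM final), then stimulated with LPS (250 ng/mL final) plus ATP (1.25 mM final); secreted IL-1B measured by AlphaLISA after 16 hr, decreased signal indicating inhibition.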
DT40 TDP1 CPT – qHTS for Inhibitors of human tyrosyl-DNA phosphodiesterase 1 (TDP1): qHTS in cells in presence of CPT | chicken DT40 Tdp1-/-;hTDP1 cells + 20 nM CPT, ATP luminescence, 48 h | Potency, µM (doses to about 46.2 µM), for inactives: at the highest dose activity change, negative = growth inhibition, hits mostly inhibitors | 420,000 compounds, 12% hits | AID 686979, 2013; note: potency is the fitted concentration of half-maximal effect; nearly all actives have a fitted effect of over 55% in size
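Chicken DT40 Tdp1-/- cells complemented with human TDP1, 400 cells/well, exposed to compounds plus 20 nM camptothecin for at least 48 h at 37 C; viability read as ATP content by CellTiter-Glo luminescence.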
Active calls of the source: *; i = inactive; ? = inconclusive; . = no result shown; [ ] = remark or other dose. Unless noted, calls come from the whole dose curve; as a rule, active = well fitted curve in the direction sought with a large enough effect; inconclusive = small, poorly fitted or top-dose-only effect, or another doubt; inactive = no such curve, though single readings can be large; an effect the other way counts as inactive or inconclusive. Unless noted, % is set by controls: 0 for no effect and ±100 for the full control effect.

SMILES | ALOX12 inh | HT1080 IDH1KD tx | HT1080NT lethal | DT40 TDP1 no CPT | IL1B secr inh | DT40 TDP1 CPT
COc1cc2c(cc1OC)CN(C(=O)C[C@@H]1CCNC[C@@H]1Cc1cc(-c3ccccc3)on1)CC2 | 12% | . | . | . | . | .
Cc1ccc(NC(=O)Cn2c(=O)c(-c3noc(C)n3)c3n(c2=O)CCCC3)c(Cl)c1 | 37% | . | . | . | . | .
Cc1cc(-c2csc(N)n2)c(C)n1CCc1ccccc1 | ? | 6% | 1% | ? | -2 | 23µM*
COc1cccc(CNCCc2c[nH]c3ccccc23)c1OCc1ccccc1 | ? | 16µM* | 21µM* | 9.2µM* | . | 7.3µM*
CN(C)c1ccc(CNC(=O)C2(C)Cc3c(-c4cccc(C(F)(F)F)c4)ccnc3O2)cc1 (configuration not stated) | ? | 18µM* | ? | ? | 24 | 16µM*
Cc1nc2c(c(C)nn2-c2ccccc2)c(C)c1CCC(=O)NCCCOC(C)C | -9% | -11% | -9% | 21µM* | 15 | -27%
O=C(CCS(=O)(=O)c1ccccc1)Nc1ccccn1 | -24% | 0% | 7% | -3% | 18 | -3%
Cc1ccc(Cl)cc1N1CCN(C(=O)Cn2ncc3c4ccccc4n(C)c3c2=O)CC1 | -13% | . | . | -1% | . | 6%
CCN(CC)S(=O)(=O)c1cccc(NC(=O)c2ccc(Sc3nncn3C)c([N+](=O)[O-])c2)c1 | -5% | 1% | 5% | 23µM* | -9 | 16µM*
O=C(Nc1ccncc1)c1cc(S(=O)(=O)N2CCCC2)ccc1Cl | 3% | -12% | -2% | ? | 61 | ?
COc1ccc2cc(CCNS(=O)(=O)c3c(C)cc(C)cc3C)c(=O)[nH]c2c1 | -8% | -8% | -1% | -24% | 12 | ?
COc1cc(NC(=O)c2cccc3c(-c4cnn(C)c4)coc23)cc(OC)c1OC | -11% | ? | ? | 3.3µM* | -75* | 4.6µM*
N#Cc1c(SCC(N)=O)nc2c(c1C(F)(F)F)CCCC2 | -7% | . | . | . | . | .
CC(O)CNCCCOc1ccc(C(C)(C)c2ccccc2)cc1 (configuration not stated) | 4.5µM* | . | . | . | . | .
O=C1c2ccccc2CN1C1CCN(Cc2ccc(F)cc2)CC1 | 1%[6.33 µM] | . | . | . | . | .
Cn1cc(CNC(=O)c2ccc3nc(Cc4ccccc4F)oc3c2)cn1 | i | -4% | -2% | ? | -4 | -21%
CC(C)NCC(O)COC1CCC(C(C)(C)C)CC1 (configuration not stated) | -7% | ? | -30% | ? | -12 | ?
Cc1ccc(C(=O)CC2(O)C(=O)Nc3ccc(F)cc32)cc1 (configuration not stated) | 5% | . | . | . | . | .
CCC(=O)N1CCN(c2ccc(NC(=O)c3ccco3)cc2Cl)CC1 | 0% | 12% | 11% | -10% | i | 8%
COCCCNc1nc2c(c(=O)n(C)c(=O)n2C)n1Cc1cccc(OC)c1 | -9% | -13% | -20% | 10µM* | -4 | 18µM*
COc1cccc(CN2C(=O)CN(C3CCCCC3)C(=O)C2c2ccc(F)cc2)c1 (configuration not stated) | -3% | -15% | -14% | ? | -8 | ?
